The panel holds about 79,000 compounds, 15% with a hit somewhere; the sample as a whole holds those more often. A number with no mark means an inactive call. Rule as the data show it: active = growth inhibition above about 70%; inactive = the rest.

One experiment can be described thus: NCI Yeast Anticancer Drug Screen. Data for the cln2 rad14 strain (AID 165).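 Also: 0% = growth equal to vehicle treated cultures.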 The following applies: S. cerevisiae cln2 rad14 strain, at 50.0 µM, active compounds read high. In outline:
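Yeast carrying cln2 and rad14 alterations (cell cycle control and DNA damage repair) were exposed to compounds. Growth inhibition was measured against vehicle-treated controls.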
In the case of `NC(=O)c1[nH]c(/N=N/c2nc[nH]c2C(N)=O)nc1N`, the growth inhibition was -17.1%.
As for `Oc1ccc(Cl)c(O)c1`, the growth inhibition was 0.9%.
Turning to `Cn1c(=O)c2[nH]c(NCc3ccccc3)nc2n(C)c1=O`, the growth inhibition was -35.2%.
`CCOC(=O)C1=C(C)NC(C)=C(C(=O)OCC)C1C`: the growth inhibition was -10.5%.
For the molecule `COc1cccc(N(CN2C(=O)CCC2OC)C(C)=O)c1` (stereo not given), the growth inhibition is 19.3%.
On to `O=C(Nc1ccc(Cl)c(Cl)c1)Oc1ccc(Cl)cc1C(=O)Nc1ccccc1`, for which the growth inhibition is -7.4%.
Take `CCCCCc1[nH]c(=O)[nH]c(=O)c1S(=O)(=O)N1CCCCC1`: the growth inhibition was 3.4%.
Turning to `CC(=O)N(CN1C(=O)CCC1C(=O)O)c1ccccc1` (stereo not given), the growth inhibition is 1.55%.
In the case of `NC(CCOCCP(=O)(O)CCC1C=CC=CC1)C(=O)O` (stereo not given), the growth inhibition was 5.6%.
As for `Nc1ccc([N+](=O)[O-])c2ccccc12`, the growth inhibition is 10.8%.
The same measure, in the same setting: the same measure for `Cc1ccc(C(=O)/C=C/c2ccco2)cc1`: 33.5%.
The same measure, in the same setting: then `C=CCNC(=O)NCCCC(NC(C)=O)C(=O)NCc1ccccc1` (stereo not given), with 6.75%; and `O=c1c2cnc3cc(Cl)ccc3c2[nH]n1-c1ccc(Cl)cc1`, with -2.55%; and `COc1ccc(-c2cc(C)n(C3OC(CO)C(O)C(O)C3O)c(=S)c2C#N)cc1` (stereo not given), with -19.1%.
Take `CC(=O)OC1CCC2(C)C3CCC4(C)C(C(C)CCCC(C)C)CCC4C3CC(=O)C23CC13` (stereo not given): the growth inhibition was 6.9%.
For `CCCOc1nc(N)c2cnn(C3CCCCO3)c2n1` (stereo not given), the growth inhibition is 16.1%.
On to `CC(=O)O[C@@H]1[C@@H](C)[C@]2(CC(c3ccoc3)OC2O)C2CCC3O[C@]3(C)[C@]2(C)[C@@H]1OC(C)=O` (stereo not given in full), for which the growth inhibition is -12.2%.
On the same count and under the same terms, the same measure for `NC(Cc1c(F)c(F)c(F)c(F)c1F)C(=O)O` (stereo not given): -11.3%; for `ClC1C2c3ccccc3C1C1C2C2(c3ccccc3)OC1(c1ccccc1)c1ccccc12` (stereo not given): -60.1%.
Take `COc1ccc(CCNC(=O)CCc2ccccc2CO)cc1OC`: the growth inhibition was -5.9%.
Same read-out and setting: then `Cc1cccc(NC(=O)Nc2cccc(Cl)c2Cl)n1`, with 15.1%; and `CCCCCC1CC[N-]CC1.CCCCCC1CC[N-]CC1.N#C[S-].N#C[S-].[Cu]`, with -33.1%.
Consider `CCOC(=O)C(C)(C)OC(C)=O`, for which the growth inhibition is 13.8%.
For `Cc1nc(C(N)=O)c(=O)[nH]c1C`, the growth inhibition was -22.9%.
For `C(=Nc1cccc2ccccc12)Nc1cccc2ccccc12`, the growth inhibition is -6.7%.
As for `Cc1cc2c(cc1C)C(C)(C)c1c(nc(N)[nH]c1=O)N2C`, the growth inhibition is -15.7%.
Regarding `COC(=O)C1CC(=O)c2cc(OC)ccc2C1` (stereo not given), the growth inhibition is 6.05%.
With `CC[N+](C)(CC)c1cccc(OC(=O)N2CCCCC2)c1`, the growth inhibition was 0.2%.
For `Cc1cc(N(CCC#N)CCC#N)ccc1N=Nc1ccc(C(=O)O)cc1`, the growth inhibition was -1.15%.
As to `CCOC(=O)c1ccnc(F)c1`, the growth inhibition is -8.8%.
With `Oc1ccccc1C=NCCCN=Cc1ccccc1O`, the growth inhibition is 15.5%.
For `CS(=O)(=O)Nc1cccc(C(=O)NN)c1`, the growth inhibition was -11.3%.
As for `CCCCCCCCn1c(C)nc2c(cnn2C)c1=O`, the growth inhibition is 20.9%.
For `N=c1sc(N2CCOCC2)nn1CC(=O)c1ccccc1`, the growth inhibition was 4.35%.
On the same count and under the same terms, then `O=S(=O)(c1cnccc1N1CCN(CCO)CC1)N1CCCC1`, with -7.6%.
As for `CCOC(=O)CCC(NC(=O)c1ccc(N=Cc2nc3ccccc3nc2-c2ccccc2)cc1)C(=O)OCC` (stereo not given), the growth inhibition is 14.5%.
`NCS(=O)(=O)O`: the growth inhibition is 9.5%.
On to `N#C/C(C(=O)Nc1ccccc1)=C(/N)N1CCCC1`, for which the growth inhibition was -5.65%.
As to `CCCNS(C)(=O)=O`, the growth inhibition was 3.15%.
Regarding `Oc1ccc(-c2csc(NNC3=NC/C(=C/c4ccc5c(c4)OCO5)S3)n2)cc1O`, the growth inhibition was -11.4%.

The next experiment can be described thus: NCI Yeast Anticancer Drug Screen. Data for the bub3 strain (AID 167). Particulars: S. cerevisiae bub3 mutant strain, at 50.0 µM, active compounds read high. Summed up:
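In this screen, a yeast mutant lacking normal mitotic checkpoint function is challenged with compound. Relative growth versus vehicle gives the inhibition value.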
As for `NC(=O)c1[nH]c(/N=N/c2nc[nH]c2C(N)=O)nc1N`, the growth inhibition was -4.65%.
As to `Oc1ccc(Cl)c(O)c1`, the growth inhibition is -6%.
In the case of `Cn1c(=O)c2[nH]c(NCc3ccccc3)nc2n(C)c1=O`, the growth inhibition was 0.4%.
On the same count and under the same terms, then `CCOC(=O)C1=C(C)NC(C)=C(C(=O)OCC)C1C`, with -22.1%; and `COc1cccc(N(CN2C(=O)CCC2OC)C(C)=O)c1` (stereo not given), with -7.35%.
Take `O=C(Nc1ccc(Cl)c(Cl)c1)Oc1ccc(Cl)cc1C(=O)Nc1ccccc1`: the growth inhibition is 28.1%.
Regarding `CCCCCc1[nH]c(=O)[nH]c(=O)c1S(=O)(=O)N1CCCCC1`, the growth inhibition was 25.9%.
The same measure, in the same setting: the same measure for `CC(=O)N(CN1C(=O)CCC1C(=O)O)c1ccccc1` (stereo not given): 0.7%; for `NC(CCOCCP(=O)(O)CCC1C=CC=CC1)C(=O)O` (stereo not given): -21.3%; for `Nc1ccc([N+](=O)[O-])c2ccccc12`: 24.6%.
Consider `Cc1ccc(C(=O)/C=C/c2ccco2)cc1`, for which the growth inhibition is 34.5%.
Consider `C=CCNC(=O)NCCCC(NC(C)=O)C(=O)NCc1ccccc1` (stereo not given), for which the growth inhibition is -22.3%.
For the molecule `O=c1c2cnc3cc(Cl)ccc3c2[nH]n1-c1ccc(Cl)cc1`, the growth inhibition was 2.75%.
For `COc1ccc(-c2cc(C)n(C3OC(CO)C(O)C(O)C3O)c(=S)c2C#N)cc1` (stereo not given), the growth inhibition was -0.6%.
Consider `CC(=O)OC1CCC2(C)C3CCC4(C)C(C(C)CCCC(C)C)CCC4C3CC(=O)C23CC13` (stereo not given), for which the growth inhibition was -6.3%.
Consider `CCCOc1nc(N)c2cnn(C3CCCCO3)c2n1` (stereo not given), for which the growth inhibition is 14.2%.
With `CC(=O)O[C@@H]1[C@@H](C)[C@]2(CC(c3ccoc3)OC2O)C2CCC3O[C@]3(C)[C@]2(C)[C@@H]1OC(C)=O` (stereo not given in full), the growth inhibition was -39.5%.
On the same count and under the same terms, then `NC(Cc1c(F)c(F)c(F)c(F)c1F)C(=O)O` (stereo not given), with -12.1%; and `ClC1C2c3ccccc3C1C1C2C2(c3ccccc3)OC1(c1ccccc1)c1ccccc12` (stereo not given), with -2%.
Consider `COc1ccc(CCNC(=O)CCc2ccccc2CO)cc1OC`, for which the growth inhibition was -39.2%.
The same measure, in the same setting: the same measure for `Cc1cccc(NC(=O)Nc2cccc(Cl)c2Cl)n1`: 23.9%.
Same read-out and setting: the same measure for `CCCCCC1CC[N-]CC1.CCCCCC1CC[N-]CC1.N#C[S-].N#C[S-].[Cu]`: -16.7%; for `CCOC(=O)C(C)(C)OC(C)=O`: 4.2%; for `Cc1nc(C(N)=O)c(=O)[nH]c1C`: 2.65%.
Turning to `C(=Nc1cccc2ccccc12)Nc1cccc2ccccc12`, the growth inhibition is -48.8%.
`Cc1cc2c(cc1C)C(C)(C)c1c(nc(N)[nH]c1=O)N2C`: the growth inhibition is -0.45%.
Still for that read-out and setting: the same measure for `COC(=O)C1CC(=O)c2cc(OC)ccc2C1` (stereo not given): -7.75%; for `CC[N+](C)(CC)c1cccc(OC(=O)N2CCCCC2)c1`: -4.75%; for `Cc1cc(N(CCC#N)CCC#N)ccc1N=Nc1ccc(C(=O)O)cc1`: -2.9%.
With `CCOC(=O)c1ccnc(F)c1`, the growth inhibition was 1%.
Regarding `Oc1ccccc1C=NCCCN=Cc1ccccc1O`, the growth inhibition was 48.8%.
With `CS(=O)(=O)Nc1cccc(C(=O)NN)c1`, the growth inhibition was -11.7%.
As to `CCCCCCCCn1c(C)nc2c(cnn2C)c1=O`, the growth inhibition is 36.1%.
For `N=c1sc(N2CCOCC2)nn1CC(=O)c1ccccc1`, the growth inhibition is -17.1%.
Consider `O=S(=O)(c1cnccc1N1CCN(CCO)CC1)N1CCCC1`, for which the growth inhibition is 3.05%.
In the case of `CCOC(=O)CCC(NC(=O)c1ccc(N=Cc2nc3ccccc3nc2-c2ccccc2)cc1)C(=O)OCC` (stereo not given), the growth inhibition is 11.8%.
Still for that read-out and setting: then `NCS(=O)(=O)O`, with -24.2%; and `N#C/C(C(=O)Nc1ccccc1)=C(/N)N1CCCC1`, with -14.3%.
Regarding `CCCNS(C)(=O)=O`, the growth inhibition was 11.1%.
Still for that read-out and setting: the same measure for `Oc1ccc(-c2csc(NNC3=NC/C(=C/c4ccc5c(c4)OCO5)S3)n2)cc1O`: 21.1%.
